The values that follow come from PubChem BioAssay (NCI).

The panel holds about 83,000 compounds, 20% with a hit somewhere; the sample as a whole holds those more often.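 A percent growth of 40 corresponds to 60% growth inhibition; 0 means no net growth; -100 means all cells died. Active threshold: below 10.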 Unmarked numbers belong to inactive results. Calls of active or inactive are those of the source.

Some test systems named below: DU-145 prostate; K-562 leukemia; MALME-3M melanoma; MDA-MB-231 breast; RXF 393 renal; SF-268 CNS; SF-295 CNS; SF-539 CNS; UACC-257 melanoma; M14 melanoma; HCT-15 colon; HT29 colon; SNB-75 CNS; SNB-19 CNS; U251 CNS; PC-3 prostate; SK-MEL-5 melanoma; UACC-62 melanoma; LOX IMVI melanoma; SK-MEL-28 melanoma.
What all share (experiment): NCI-60 one-dose screen, 48 h (100 = growth as untreated, 0 = no growth, -100 = all killed)
Common to all, as to conditions: 10 µM unless noted

Take `COc1cc(C(C)=C(c2ccc(OCCN(C)C)cc2)c2ccc(OCCN(C)C)cc2)ccc1F`: the growth was 102% with DU-145 prostate; 93.3% in the experiment with K-562 leukemia; 92.6% in the experiment on MALME-3M melanoma; 102% in the experiment with MDA-MB-231 breast; 90.6% in the experiment with RXF 393 renal; 98.5% with SF-268 CNS. Further, the growth in the experiment on SF-295 CNS is 100%; in the experiment on SF-539 CNS, 101%; in the experiment with UACC-257 melanoma it was 111%; with M14 melanoma, 110%; in the experiment with HCT-15 colon, 101%; with HT29 colon, 108%. Also, the growth in the experiment on SNB-75 CNS was 100%; in the experiment on SNB-19 CNS it was 98.2%; in the experiment with U251 CNS it was 106%; in the experiment with PC-3 prostate, 110%; in the experiment with SK-MEL-5 melanoma, 96.6%; in the experiment on UACC-62 melanoma, 97.8%. In addition, the growth was 95.3% in the experiment with LOX IMVI melanoma and 109% in the experiment on SK-MEL-28 melanoma.

Consider `CC1=C(C)C(=O)C(Nc2cccc(C)c2)=C(Br)C1=O`, for which the growth in the experiment with DU-145 prostate is 104%; in the experiment with K-562 leukemia it was 2.13% (active); in the experiment with MALME-3M melanoma, 117%; in the experiment on MDA-MB-231 breast it was 67.8%; in the experiment on RXF 393 renal, 106%; in the experiment on SF-268 CNS, 100%. The growth is 100% in the experiment on SF-295 CNS; 98.2% in the experiment on SF-539 CNS; 84.8% in the experiment with UACC-257 melanoma; 104% in the experiment on M14 melanoma; 98.4% in the experiment with HCT-15 colon; 105% with HT29 colon. Also, the growth with SNB-75 CNS is 67.7%; in the experiment with SNB-19 CNS, 101%; in the experiment on U251 CNS, 101%; with PC-3 prostate, 78.5%; in the experiment on SK-MEL-5 melanoma it was 90.5%; with UACC-62 melanoma, 94.4%. Further, in the experiment with LOX IMVI melanoma, the growth was 58.1%.

`Cc1ccccc1N1CCN(C2=C(Cl)C(=O)c3ncccc3C2=O)CC1`: the growth with DU-145 prostate is 20.3%; with K-562 leukemia it was 7.01% (active); in the experiment with MALME-3M melanoma, -14.5% (active); in the experiment with MDA-MB-231 breast, 88.3%; in the experiment on RXF 393 renal, -10.9% (active); in the experiment on SF-268 CNS it was 80.2%. For the same compound, the growth in the experiment with SF-295 CNS was 86.8%; in the experiment on SF-539 CNS, 78.9%; in the experiment with UACC-257 melanoma, 21.7%; with M14 melanoma it was 36.2%; in the experiment on HCT-15 colon, 4.38% (active); in the experiment with HT29 colon it was 94.9%. In addition, the growth in the experiment with SNB-75 CNS was 82.6%; in the experiment on SNB-19 CNS, 74.9%; with U251 CNS, 71.3%; in the experiment with PC-3 prostate it was 66.1%; with SK-MEL-5 melanoma it was 88.8%; with UACC-62 melanoma it was 66.2%. Further, the growth in the experiment on LOX IMVI melanoma was 1.19% (active).

Take `CCOC(=O)c1c(N)c(C#N)cn1Cc1ccc(Cl)cc1Cl`: the growth was 93.5% in the experiment with DU-145 prostate; 24.8% in the experiment with K-562 leukemia; 85.6% in the experiment on MALME-3M melanoma; 43.9% with MDA-MB-231 breast; 63.1% in the experiment with RXF 393 renal; 80.5% in the experiment with SF-268 CNS. In addition, the growth in the experiment on SF-295 CNS is 80.2%; in the experiment with SF-539 CNS, 73.3%; with UACC-257 melanoma it was 92.7%; with M14 melanoma, 72.4%; in the experiment with HCT-15 colon, 48.8%; in the experiment on HT29 colon, 80.4%. The growth with SNB-75 CNS is 47.3%; with SNB-19 CNS, 68.7%; in the experiment with U251 CNS, 64.1%; in the experiment on PC-3 prostate, 71.5%; in the experiment with SK-MEL-5 melanoma, 78%; in the experiment with UACC-62 melanoma, 59.8%. Also, the growth in the experiment with LOX IMVI melanoma was 78.8%.

With `Clc1ccc2c(N/N=C/c3c[nH]c4ccccc34)ccnc2c1`, the growth in the experiment on DU-145 prostate was -90.2% (active); with K-562 leukemia, -22.1% (active); in the experiment on MALME-3M melanoma, -95.8% (active); with MDA-MB-231 breast, -83.5% (active); with RXF 393 renal, -87.2% (active); in the experiment on SF-268 CNS, -58.4% (active). Further, the growth with SF-295 CNS is -85.3% (active); in the experiment with SF-539 CNS, -86.7% (active); in the experiment on UACC-257 melanoma it was -91.8% (active); in the experiment on M14 melanoma, -89.3% (active); with HCT-15 colon, -82.7% (active); in the experiment with HT29 colon it was -72.3% (active). The growth was -96.2% (active) with SNB-75 CNS; -92.4% (active) in the experiment with SNB-19 CNS; -84.1% (active) in the experiment with U251 CNS; -81% (active) in the experiment on PC-3 prostate; -98.4% (active) in the experiment on SK-MEL-5 melanoma; -61.7% (active) in the experiment with UACC-62 melanoma. In addition, the growth with LOX IMVI melanoma is -92.9% (active).

On to `CSc1ccc(C(=NNS(=O)(=O)c2ccc(C)cc2)c2ccc(Cl)cc2)cc1`, for which the growth in the experiment on DU-145 prostate was 108%; in the experiment on K-562 leukemia, 94.6%; in the experiment on MALME-3M melanoma, 89.9%; in the experiment on MDA-MB-231 breast, 104%; in the experiment with RXF 393 renal, 101%; in the experiment on SF-268 CNS, 95.3%. The growth is 96.9% in the experiment with SF-295 CNS; 102% in the experiment on SF-539 CNS; 100% in the experiment with UACC-257 melanoma; 103% in the experiment with M14 melanoma; 101% in the experiment with HCT-15 colon; 99.8% in the experiment with HT29 colon. The growth is 85.4% in the experiment with SNB-75 CNS; 105% in the experiment with SNB-19 CNS; 103% in the experiment on U251 CNS; 86.4% in the experiment with PC-3 prostate; 99.3% in the experiment on SK-MEL-5 melanoma; 90.1% in the experiment with UACC-62 melanoma. The growth in the experiment with LOX IMVI melanoma is 106%.

With `C/C(=C(/C)C1CC1CCNC1CCC(NC(=O)OC(C)(C)C)CC1)c1ccccc1` (centres undefined), the growth was 84.6% in the experiment with DU-145 prostate; 0.99% (active) in the experiment on K-562 leukemia; 36.6% in the experiment on MALME-3M melanoma; 72.9% with MDA-MB-231 breast; 42.7% in the experiment on RXF 393 renal; 84.7% in the experiment with SF-268 CNS. In addition, the growth in the experiment on SF-295 CNS was 77.8%; in the experiment on SF-539 CNS, 63.5%; with UACC-257 melanoma, 55.4%; with M14 melanoma, 21.3%; with HCT-15 colon, 42.6%; in the experiment with HT29 colon, 11.9%. In addition, the growth in the experiment on SNB-75 CNS was 60.1%; in the experiment on SNB-19 CNS, 91.3%; with U251 CNS, 61.3%; in the experiment on PC-3 prostate, 63.8%; in the experiment on SK-MEL-5 melanoma it was 45.7%; in the experiment on UACC-62 melanoma, 83.1%. For the same compound, the growth with LOX IMVI melanoma is 10.2%.

In the case of `C#CCOc1ccc(-c2csc(NC(=O)C=C)n2)cc1NS(=O)(=O)c1cccc2c(N(C)C)cccc12`, the growth with DU-145 prostate is 44.6%; in the experiment on K-562 leukemia it was 9.26% (active); with MALME-3M melanoma it was 62.5%; in the experiment with MDA-MB-231 breast it was 31.7%; in the experiment with RXF 393 renal, -6.3% (active); in the experiment with SF-268 CNS it was 64.7%. The growth in the experiment with SF-295 CNS was 66.8%; with SF-539 CNS, 3.55% (active); in the experiment with UACC-257 melanoma, 68.6%; in the experiment with M14 melanoma it was 31.9%; in the experiment with HCT-15 colon, -9.26% (active); with HT29 colon, 12.6%. The growth in the experiment with SNB-75 CNS is 1.15% (active); in the experiment on SNB-19 CNS, 71.2%; with U251 CNS, 47.7%; with PC-3 prostate, 53.6%; with SK-MEL-5 melanoma, 63.6%; in the experiment on UACC-62 melanoma, 37.1%. Moreover, the growth is -91% (active) in the experiment on LOX IMVI melanoma and 14.9% in the experiment on SK-MEL-28 melanoma.
